Assay outcomes deposited in PubChem BioAssay by NMMLSC.
The list is not random: actives were taken first. Their share in the collection is about 3.5%.
Bead autofluor = counter-screen for toxin protease inhibitors: compound fluorescence; compound autofluorescence counterscreen, microsphere flow cytometry; hits give high values; fluorescence intensity (test concentration not listed); actives 3.1% (n = 360,000); AID 624483; in the data active means fluorescence intensity above about 16000; inconclusive means no clear call, values can overlap the other calls
BoNT F protease = inhibitors of Botulinum neurotoxin F light chain protease. AID 588497. inhibition, % at 10 µM. Multiplex microsphere protease cleavage assay, flow cytometry. actives 0.22% (n = 360,000); in the data active means inhibition above about 35%, passing the limit was not always enough; inconclusive means no clear call, values can overlap the other calls
Anthrax LF prot = inhibitors of Bacillus anthracis lethal factor protease | multiplex microsphere protease cleavage assay, LF | actives 0.12% (n = 360,000) | inhibition, % at 10 µM | P15917
BoNT-A LC inh2 = blocks Botulinum neurotoxin A light chain protease | multiplex microsphere protease substrate cleavage, flow cytometry | inhibition, % at 10 µM | actives 0.17% (n = 360,000)
Each line names hits and unclear results; the compound was inactive in the other large screens. Unless noted, no stated cut-off is given here; in the data, active means inhibition above about 30%; inconclusive means no clear call, values can overlap the other calls; inactive means below that.

Cc1cccc(NC(=O)c2ccc(N3CCCCC3)c([N+](=O)[O-])c2)n1	Bead autofluor 24725, BoNT-A LC inh2 inconclusive
O=C(NC(=S)Nc1nc2c(ccc3ccccc32)s1)c1cccs1	none
Cc1ccccc1-n1c(SCC(=O)N2CCN(c3ccccc3)CC2)nnc1-c1ccncc1	Bead autofluor 21220
COC(=O)c1ccccc1NC(=O)CN1CCC(NC(=O)c2ccccc2C)CC1	Bead autofluor 16191
CCOC(=O)C1=CCN(S(=O)(=O)c2ccccc2C)C1c1ccc(Cl)c(Cl)c1 (stereo not drawn)	none
Cc1cnc(NC(=O)C2(C)CCN2C(=O)C(C)C)s1 (stereo not drawn)	none
CCOC(=O)c1sc(NC(=O)CSc2nc(C)cc(-c3ccccc3)n2)c(C#N)c1C	Bead autofluor 19559
CC1Cn2c(nc3sc4c(c3c2=O)CC(C)(C)OC4)N1CCO (stereo not drawn)	none
CC(C)Cn1c(=O)c2ccccc2n2c(CCC(=O)O)nnc12	none
COCCCn1c(=N)c(C(=O)NCc2ccc3c(c2)OCO3)cc2c(=O)n3cccc(C)c3nc21	none
CCN(CC)CCNC(=O)Cc1nn(CC)c(=O)c2ccccc12	none
O=C(NCC1CCCO1)C1CC1(c1ccccc1)c1ccccc1 (stereo not drawn)	none
Cc1cccc(C(=O)OCC(=O)Nc2c(C)n(C)n(-c3ccccc3)c2=O)c1	none
CC(C)CC(=O)NCCc1ccncc1	Bead autofluor 22906
COc1cc(C(=O)NCC(C)C)cc(OC)c1OC	Bead autofluor 16687
C/C=C/C(=O)OCC(=O)Nc1c(Cl)cccc1Cl	Bead autofluor 16870
N#C/C(=C/C=C/c1ccccc1)C(=O)Nc1ccccc1	Bead autofluor 18225, BoNT-A LC inh2 inconclusive
CCCN(CCC)CCSc1nc(O)c(C(C)C)c(=O)[nH]1	Bead autofluor 18038, BoNT-A LC inh2 inconclusive
COc1cccc(-c2csc(N3CCN(C(=O)Nc4ccccc4OC)CC3)n2)c1	Bead autofluor 21006, BoNT-A LC inh2 inconclusive
CN(Cc1ccccc1)C(=O)COC(=O)CNS(=O)(=O)c1ccc2ccccc2c1	Bead autofluor inconclusive
COCCn1c(SCc2nc3ccccc3c(=O)[nH]2)nnc1-c1ccncc1	Bead autofluor 16786, BoNT-A LC inh2 inconclusive
CC1CN(c2ccc(NC(=S)NNCCC#N)cc2)CC(C)O1 (stereo not drawn)	none
CN(Cc1ccccc1)C(=O)CN1C(=O)C2C3C=CC(C3)C2C1=O (stereo not drawn)	Bead autofluor 21276
CN(C)C(CNc1nnnn1-c1ccccc1)c1ccco1 (stereo not drawn)	Bead autofluor 20446
Cc1cc(Cl)c(OCCN2C(=O)NC(C)(C)C2=O)c(Br)c1	Bead autofluor 20599
Cc1cc(Cl)ccc1NS(=O)(=O)c1c(C)[nH]c(=O)[nH]c1=O	none
O=C1CC(=O)N(c2ccccc2F)C(=O)N1	none
CC(C)(C)OC(=O)NCCCCCNC(=O)c1nc[nH]c1C(=O)NCCCCCNC(=O)OC(C)(C)C	none
COc1cc(NC(=O)COc2ccccc2)ccc1NC(=O)c1ccco1	none
O=C(NC1CC1)c1ccc(-c2cnc3cccnn23)cc1	none
COc1cc(NS(=O)(=O)c2ccc(NC(=O)c3ccco3)cc2)nc(OC)n1	Bead autofluor 17434
COc1cc(CC(=O)OCC(=O)Nc2ccc(N(C)C)cc2)cc(OC)c1OC	none
O=C(NCc1ccccc1)NC1(C(=O)Nc2ccc3c(c2)OCCO3)CCCCC1	Bead autofluor 22030
CN(C)CC#CCC(O)(c1ccccc1)C1CCCC1 (stereo not drawn)	Bead autofluor 23845
